Test results from PubChem BioAssay (NCI).
Values joined by “and” are separate entries in the source; they are usually repeats but may differ in a detail not shown here. Equal entries are not always repeated. About 83,000 compounds went through this panel and 20% of them were active in at least one assay; those are over-represented in the sample as a whole.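 Testing used 96-well plates and a 48-hour single-concentration exposure. Example: -40 means 40% of the starting cells died.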 Active and inactive are the calls of the source. Rule for the calls: active = growth percent below 10; inactive = the rest.

Each molecule was assayed on MDA-MB-468 breast (assay: NCI-60 one-dose screen, 48 h (100 = growth as untreated, 0 = no growth, -100 = all killed)). Settings: 10 µM unless noted.

SMILES | growth
O=[N+]([O-])c1ccc(N=Nc2c(Cl)cc(O)cc2Cl)cc1 | -11.7% (active)
CCOC(=O)c1ccc(NC2=CC(=O)C(C)=C(C)C2=O)cc1 | 13.8% (inactive)
Cc1cn(-c2cc(NC(=O)c3cncc(C#Cc4cnc5ccc(O[C@@H]6CCOC6)nn45)c3)cc(C(F)(F)F)c2)cn1 | -74.8% (active)
CC(C)(C)c1ccc(/C=C/C(=O)Nc2ccc(O)cc2)cc1 | 92.2% (inactive)
CCOc1cc2ncc(C#N)c(Nc3ccc(OCc4ccccn4)c(Cl)c3)c2cc1NC(=O)/C=C/CN(C)C | -35.1% (active)
C=C1SC(=Nc2ccccc2Cl)N(C(=O)c2sc3ccccc3c2Cl)C1(C)C | 50% (inactive)
Cn1cc(-c2nnc(-c3cn(C)c4ncc(Br)cc34)s2)c2cc(Br)ccc21 | 101% (inactive)
O=Nc1ccc(NO)c2ccccc12 | 73.7% (inactive)
C#CCOc1ccc(C2=NN(C)C3N=C(Cl)c4ncn(C)c4N23)cc1OCC#C (stereo not given) | 86.3% (inactive)
CCCCCCCCCCCCCCCc1cc(O)ccc1N | 70.1% (inactive) and 6.15% (active)
c1ccc(C(=NNc2nc3ccccc3o2)c2ccccn2)nc1 | -27.4% (active)
Nc1ccc2ccccc2c1-c1c(N)ccc2ccccc12 | 11.8% (inactive)
CCn1cc(C(=O)O)c(=O)c2cc(F)c(N3CCN(S(=O)(=O)c4ccc(Cl)cc4Cl)CC3)cc21 | -1.55% (active)
CCCCCN(CCCCC)CC(O)c1c(Cl)ccc2ccccc12 (stereo not given) | 78.9% (inactive)
O=C1CCCCCCCCC(O)C(O)CCCC(c2cccs2)O1 (stereo not given) | 95.5% (inactive)
Cn1cc(-c2nonc2-c2c[nH]c3ccc(F)cc23)c2cccnc21 | -7.39% (active)
FC(F)(F)c1[nH]ncc1-c1nc2ccc3[nH]ncc3c2c2c1CCCC2 | 19.7% (inactive)
COc1ccc(C/C(C)=C(\c2ccc(Cl)cc2)c2ccc(OCCN3CCCC3)cc2)cc1 | 70% (inactive)
CCOc1nc(-c2ccccc2)cc2c(O)c(C(=O)O)[nH]c(=O)c12 | 96.2% (inactive)
CCOc1cccc(-c2nc(N)nc(Nc3ccccc3SSc3ccccc3Nc3nc(N)nc(-c4cccc(OCC)c4)n3)n2)c1 | 107% (inactive)

SMILES | growth
CCC(c1ccc(OC)cc1)C(CC)c1ccc(O)c(CN2CCCCC2)c1 (stereo not given) | 22.9% (inactive)
COc1ccc(C=Nc2c(C(=O)Nc3cccc(Cl)c3C)sc3nc(C)c(C(=O)/C=C/c4ccc(OC)cc4)cc23)cc1 | 17.3% (inactive)
O=C1C(Cl)=C(Nc2ccccc2)C(=O)c2ccccc21 | -77.8% (active)
Cc1ccc(-c2nc3nc(-c4ccccc4)nc(N4CCCN(S(C)(=O)=O)CC4)c3o2)cc1 | 121% (inactive)
COc1ccc(CCN2CCC(Nc3nc4ccccc4n3Cc3ccc(F)cc3)CC2)cc1 | -84.1% (active)
Cn1c(/C=C(\C#N)c2cccc(C(F)(F)F)c2)nc2c(N3CCOCC3)nc(Cl)nc21 | -40.3% (active)
O=C1/C=C/[C@@H](O)[C@@H]2C[C@@H](O)C[C@H]2/C=C/CCC[C@H](CCOCc2ccccc2)O1 | -41.9% (active)
CCOc1ccc(NC(=S)N2CCC(CCCC3CCN(C(=S)Nc4ccc(OCC)cc4)CC3)CC2)cc1 | 58.7% (inactive)
OC(COc1cccc2ccccc12)CN1CCN(c2ccc(Cl)cc2)CC1 (stereo not given) | 58.7% (inactive) and 96.8% (inactive)
Cn1nc(CC#N)c2c(=N)n(N)cnc21 | 106% (inactive)
COC(=O)c1ccc2oc(NC(=O)c3ccc(Nc4ccc([N+](=O)[O-])cc4C)c([N+](=O)[O-])c3)nc2c1 | 102% (inactive)
O=C(Nc1ccc(NC(=O)c2cc(=O)[nH]c3ccccc23)cc1)Nc1cccc(C(F)(F)F)c1 | 24.6% (inactive)
Cc1ccc2c(c1)C(=O)CCS2 | 111% (inactive)
CCCCCCCCc1ccc(OCCOCC[N+](C)(C)CC)cc1 (tested in a mixture with another compound) | -11.3% (active)
O=C(N/N=C/c1cccc(O)c1O)c1ccccc1 | -12.6% (active)
CCn1c(SCC(=O)c2ccc(Br)cc2)nnc1-c1ccncc1 | 108% (inactive)
COc1ccc(C(=O)/C=C/c2ccc(OCc3ccc(Cl)cc3)c(OC)c2)cc1OC | 50.9% (inactive)
Nc1c(C(=O)Nc2ccccc2)sc2nc3c(cc12)C(O)CCC3 (stereo not given) | 51.6% (inactive)
CC1=C(C)C(=O)C(Nc2ccc(C)c(C)c2)=C(Br)C1=O | 1.26% (active)
COc1cc(-c2csc(NC(=O)Nc3ccc(Cl)c(C(F)(F)F)c3)n2)cc(OC)c1OC | -12.7% (active)
